# Laboratory results as given in PubChem BioAssay (NCATS).
# Records with an inconclusive call do not appear. A number with no mark means an inactive call. Activity calls are given as the source filed them. Calls follow the shape of the dose curve; as a rule, active = well fitted inhibition curve with a large enough effect; inconclusive = small, poorly fitted or top-dose-only effect; inactive = no such curve, though single readings can be large or run the other way.
# Target: Retinaldehyde dehydrogenase 3 (Homo sapiens) (UniProt P47895)
# Experiment: qHTS for Inhibitors of the Aldehyde Dehydrogenase Family (ALDH1A3) Confirmatory screens (AID 2061311); also: nearly all actives have a fitted effect of over 60% in size
# Details: ALDH inhibition qHTS; series mostly up to 46 µM; activity change, negative = inhibition: at the top concentration
# % is scaled to controls: 0 for no effect and ±100 for the full control effect; potency is read from the fitted curve at half-maximal effect.
SMILES,Potency,outcome,"activity change, negative = inhibition"
CC(=O)c1ccc(N2CCN(C(=O)CCS(=O)(=O)c3ccc4c(c3)oc(=O)n4C)CC2)cc1,16.2 µM (active),,
COc1cccc(S(=O)(=O)N2CCC3(CC2)CC(CC(=O)NC2CC2)CCO3)c1 (stereo not given),,inactive,
CCC(=O)Nc1ccc(S(=O)(=O)NCc2ccc3c(c2)CCN3C(=O)c2ccc(C)cc2)cc1,,,-1.39%
O=C(O)c1ccc2c(c1)C(=O)N(CCc1ccc(O)cc1)C2=O,,,-11%
O=C(C1CCN(Cc2ccccc2-c2ccccc2F)CC1)N1CCN(Cc2ccccc2)CC1,,,-4.62%
CN1CCN(c2ccc(NC(=O)CN(C)Cc3c(O)ccc4ccccc34)cc2)CC1,22.5 µM (active),,
Cn1sc(=O)n(Cc2ccccc2)c1=O,12.7 µM (active),,
Cc1nc(C(C)Nc2ncnc3ccc(-c4ccc5c(c4)OCO5)cc23)cs1 (stereo not given),,,-12.1%
CC(C)(C)c1ccc(S(=O)(=O)c2cnc(SCC(=O)Nc3ccc(F)c(Cl)c3)[nH]c2=O)cc1,,,-18.6%
NC(=O)C1CCN(c2nc(-c3ccc4ccccc4c3)cs2)CC1,,inactive,
Cc1cc(C)nc(NC(=S)N2CCN(c3ccc4cn(C)nc4c3)CC2)c1,15.9 µM (active),,
COc1cc(NS(=O)(=O)c2cccc([N+](=O)[O-])c2)c2ncccc2c1,5.65 µM (active),,
Cc1ccc(CCN2C(=O)c3ccc(C(=O)O)cc3C2=O)cc1,,,-13.6%
CN(C)c1ccc(-c2cc[nH]c(=O)c2N)cc1,20.1 µM (active),,
CC(C)CCN(C)Cc1ccc(-c2ccccc2)cc1,4.19 µM (active),,
O=S1(=O)N=C(Oc2cccc3ccccc23)c2ccccc21,5.04 µM (active),,
COc1ccc(-c2nc(CCNC(=O)c3c(F)cccc3Cl)cs2)cc1,,inactive,
O=C(Cc1ccc(F)cc1)Nc1cccc(-c2nc3cccnc3s2)c1,,,-1.64%
Cc1oc(-c2ccccc2F)nc1CS(=O)(=O)CC(=O)N1CCN(c2cccc(C(F)(F)F)c2)CC1,,,-15.6%
CN(C)c1cccc(-c2cnc(N3CCC(c4ncc[nH]4)CC3)s2)c1,4 µM (active),,

SMILES,Potency,outcome,"activity change, negative = inhibition"
COc1cccc(CNC(=O)c2ccc3c(c2)sc2nc(-c4ccccc4)cn23)c1OC,,,-1.54%
COc1ccc(C2=NN(CC(=O)NCCc3ccc(OC)c(OC)c3)C(=O)CC2)cc1,,,-10.9%
COc1ccc(C2=Nn3c(nnc3-c3ccccc3OC)SC2)cc1OC1CCCC1,22.4 µM (active),,
CC(=O)c1c(C)n(-c2ccc(C)cc2)c2ccc(OC(=O)COc3ccccc3)cc12,,,4.37%
O=C1Nc2cc(Cl)ccc2/C1=C\c1cc(Cl)c(O)c(Cl)c1,,,-9.23%
Cc1ccc(S(=O)(=O)Nc2cnccc2C(=O)Nc2nc(C(=O)O)cs2)cc1,20.1 µM (active),,
COc1ccc(C2Nc3ccccc3C(=O)N2Cc2ccco2)cc1COc1ccc(N)cc1 (stereo not given),,,-17.5% [at 0.022 µM]
O=C1Cc2cc(S(=O)(=O)N3CCNCC3)ccc2N1,,,-13.1%
COc1ccc(C(=O)N(Cc2ccco2)Cc2ccco2)c(O)c1,,inactive,
O=C(O)CN1C(=O)/C(=C/c2ccc(-c3cccc(Cl)c3)o2)SC1=S,,,-10.3%
O=C1Cc2cc(S(=O)(=O)N3CCN(c4ccc(F)cc4)CC3)ccc2N1,,inactive; activator [at 85.7 µM],
CC(=O)N1CCN(c2ccc(NCc3ccc4c(c3)OCO4)cc2)CC1,11.3 µM (active),,
Cc1ccc(-c2cccc(C=O)c2)c(C)c1,,,-6.2% [at 85.7 µM]
CCOC(=O)C1CCN(C(=O)C(C)(C)NC(=O)Nc2ccc(N(C)C)cc2)CC1,14.2 µM (active),,
CCOC(=O)c1[nH]c2c(c1C)C(=S)CC(c1ccco1)C2 (stereo not given),12.7 µM (active),,
Cc1ccc(-c2cc(C(=O)NCc3cccc(F)c3)nn3cnnc23)cc1,8.91 µM (active),,
CSCCC(NS(=O)(=O)c1ccc2c(c1)oc(=O)n2C)C(=O)N1CCN(c2ccc(C(C)=O)cc2)CC1 (stereo not given),,,-7.18%
CC(=O)Nc1sc2c(c1-c1csc3ccccc13)CCNC2,,,-14.2%
Cc1sc(NC(=O)Cc2ccc3c(c2)OCO3)nc1-c1ccc2c(c1)CCN2,12.7 µM (active),,
O=C1Nc2ccc(Cl)cc2/C1=C\c1cc(Cl)c(O)c(Cl)c1,,,-47.5%
